Compound activity (PubChem BioAssay)
FBW7 act: FBW7 E3 ligase activators, primary screen, biochemical, AlphaScreen, human. actives 0.13% (n = 650,000). F-box/WD repeat-containing protein 7 (Homo sapiens), Q969H0. AID 1259310, 2017. AlphaScreen FBW7–phospho-cyclin E peptide binding, activator screen. normalized activity (activation), % at 26.1 µM; in the data active = normalized activity above about 1.9%;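 note: purified mutant Fbw7 with reduced substrate affinity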
GPR151 ag: activators of human GPR151, primary screen, cell-based, PathHunter beta-arrestin, luminescence; G-protein coupled receptor 151 (Homo sapiens), Q8TDV0; PathHunter beta-arrestin GPR151 cells; activation, % at 11.2 µM; actives 1% (n = 650,000); AID 1508602, 2020; in the data active = activation above about 4.9%;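 note: 0% = median of compound wells and 100% = cells with positive control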
MITF primary: MITF inhibitors, primary screen, biochemical, AlphaScreen, human | Microphthalmia-associated transcription factor (Homo sapiens), O75030 | AlphaScreen MITF homodimerization, bead proximity signal | inhibition, % at 2.6 µM | actives 0.91% (n = 650,000) | AID 1259374, 2018; in the data active = inhibition above about 50%;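 note: 0% = vehicle wells with protein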
TEAD-YAP block: TEAD-YAP interaction inhibition, primary screen, TEAD-YAP interaction inhibitor project, luminescence, HEK-TIYL cells. TEAD-Gal4/YAP UAS-luciferase luminescence. inhibition, % at 9.12 µM. actives 1.4% (n = 640,000). AID 1259422, 2018; in the data active = inhibition above about 32%;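 note: 0% = median of test compound wells and 100% = reference inhibitor wells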
GPR151 conf act: GPR151 activators, triplicate retest, confirmation, cell-based, PathHunter beta-arrestin, luminescence; GPR151 PathHunter beta-arrestin cells, 90 min; % of EA-reagent control over plate median; shares compounds with GPR151 ag; 6,700 tested, under 10 active; activation, % at 11.2 µM;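 active = mean percent activation across replicates above the confirmation screen cutoff of 4.91%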
GPR119 counter: GPR119 activators in beta-arrestin cells, counter-screen for GPR151 activator project, cell-based, PathHunter beta-arrestin, luminescence, triplicate. shares compounds with GPR151 ag. 90 min; 0 = compound-well median, 100 = enzyme-acceptor control. activation, % at 11.2 µM. actives 0.3% (n = 6,700). AID 1508611, 2020;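 active = mean percent activation in the counterscreen above 29.09%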;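 note: counterscreen on off-target GPR119 to flag nonselective hits from the GPR151 activator screen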
Target sequence (Q8TDV5 whole entry, looked up): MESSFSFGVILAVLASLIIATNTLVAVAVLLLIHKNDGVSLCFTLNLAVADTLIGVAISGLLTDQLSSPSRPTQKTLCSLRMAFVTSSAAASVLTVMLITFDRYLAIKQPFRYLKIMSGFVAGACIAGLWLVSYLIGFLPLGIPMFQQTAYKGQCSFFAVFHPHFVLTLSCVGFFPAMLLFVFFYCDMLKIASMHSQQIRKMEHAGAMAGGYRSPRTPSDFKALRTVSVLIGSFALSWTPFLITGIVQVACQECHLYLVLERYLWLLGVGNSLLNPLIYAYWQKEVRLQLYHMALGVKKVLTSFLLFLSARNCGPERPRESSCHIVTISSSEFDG
* = called active by the depositor; · = no result given. Hits are enriched below; roughly 3.5% of the tested compounds scored in any of these assays.

SMILES | FBW7 act | GPR151 ag | MITF primary | TEAD-YAP block | GPR151 conf act | GPR119 counter
COc1cc(C(=O)Nc2ccc3oc(-c4ccc(I)cc4)nc3c2)cc(OC)c1OC | 0.1 | 20.9* | 7.2 | -4.4 | 0.0 | 4.3
CC(=O)NCCNc1nc2c(-c3cccc(C(F)(F)F)c3)nnn2c2ccccc12 | 0.0 | -0.4 | 4.5 | 2.1 | · | ·
CCCN(CCC)CCCNC(=O)c1nn(-c2ccc(OCC)cc2)c(=O)c2ccccc12 | -0.1 | 8.8* | 3.3 | -3.5 | 1.2 | 7.6
O=C(CSc1ccc(F)cc1)Nc1ccc(Cl)c(N2CCCS2(=O)=O)c1 | 0.2 | 12.2* | -7.6 | -4.6 | 0.4 | 0.9
Cc1ccc(C)c(CSc2nc(=O)[nH]c3c2CCCC3)c1 | -0.1 | 1.1 | 10.0 | -0.7 | · | ·
Cc1ccccc1N(CC(=O)NC(C)(C)C)C(=O)CCC(=O)Nc1nccs1 | 0.1 | 5.7* | 8.2 | -0.3 | -0.8 | -12.3
Cc1ccc(-c2nn(CC(=O)NCc3ccccc3)c(=O)c3ccccc23)cc1 | 0.2 | 5.1* | 24.2 | -1.2 | 0.2 | 15.3
CCOc1cc(C2Nc3ccccc3NC3=C2C(=O)CC(c2ccc(OC)cc2)C3)cc(Cl)c1O (stereo not given) | 0.0 | 4.9* | 0.7 | -15.5 | 0.9 | 13.6
CCOc1ccc(-c2nc(CSCC(=O)NCCCN3CCCC3)c(C)o2)cc1 | -0.1 | 0.5 | -4.1 | -2.6 | · | ·
O=C1c2ccc([N+](=O)[O-])cc2C(=O)N1CCCCN1C(=O)c2ccc([N+](=O)[O-])cc2C1=O | -0.1 | 1.9 | -0.5 | 0.8 | · | ·
NC(=O)c1cc2ccccc2o/c1=N\NC(=O)c1ccccc1Nc1ccccc1 | 0.9 | -0.7 | 17.4 | 9.1 | · | ·
COc1ccc(OCC(=O)NCCSc2ccccc2)cc1 | 0.0 | 10.2* | 0.7 | -22.0 | 0.1 | 7.4
O=C1C(=O)N(CCN2CCOCC2)C(c2ccc(F)cc2)/C1=C(\O)c1ccc(F)cc1 (stereo not given) | 0.3 | 0.0 | -1.2 | -4.1 | · | ·
NC(=O)C1(N2CCCCC2)CCN(C(=O)c2ccc3c(=O)n(Cc4ccco4)c(=S)[nH]c3c2)CC1 | -0.1 | 1.7 | -6.0 | -5.8 | · | ·
O=[N+]([O-])c1ccccc1OCCCCN1CCCC1 | 0.1 | 0.1 | 12.8 | -0.5 | · | ·
Cn1c(SCc2nc3ccccc3s2)nnc1-c1cccnc1 | 0.2 | -1.9 | 16.0 | -30.3 | · | ·
Cc1ccc(-c2c(Nc3ccc(C)c(F)c3)c(=O)c2=O)cc1 | 0.2 | -0.4 | 8.6 | 9.3 | · | ·
O=c1c2c(-c3ccccc3)csc2ncn1/N=C/c1ccc([N+](=O)[O-])o1 | -0.1 | -0.3 | -3.6 | 17.1 | · | ·
CC(=O)Nc1ccc(C(=O)Nc2ccncc2)cc1 | -0.1 | -0.5 | -3.6 | -6.9 | · | ·
CC(NC(=O)c1ccc(N(Cc2ccccc2)S(C)(=O)=O)cc1)c1ccccc1 (stereo not given) | 0.1 | 0.5 | -1.0 | -0.1 | · | ·
CCCCCC(=O)Nc1ccc(S(=O)(=O)Nc2nccc(C)n2)cc1 | 0.0 | 5.5* | 9.0 | 5.9 | -1.0 | -14.2
CC(C)c1ccc(OCC(=O)NCCCS(=O)(=O)N2CCc3ccccc3C2)cc1 | 0.1 | 8.2* | 1.0 | 2.1 | 0.6 | -0.8
c1ccc(-c2nc(-c3cccnc3)cc(N3CCN(c4ccccn4)CC3)n2)cc1 | 0.4 | 1.2 | 11.2 | 2.1 | · | ·
CC(C)OC(=O)c1cccc(C(=O)Oc2ccc(Br)cc2)n1 | 0.1 | 6.7* | 8.2 | 12.6 | -0.5 | -8.3
O=C1CC(C(=O)Nc2ccccc2Cl)c2ccccc21 (stereo not given) | 0.0 | 9.4* | 8.0 | -1.2 | -0.4 | 0.2
COc1ccccc1N(CCC#N)C(=O)CCl | 0.0 | 0.0 | 3.5 | 17.6 | · | ·
COc1ccc(NC(=O)C2CC(=O)NC(Nc3ccc(C)cc3C)=N2)cc1 (stereo not given) | 0.0 | 12.0* | 6.9 | 7.4 | 0.6 | -12.8
COc1cc(NC(=O)c2cc(Br)ccc2Cl)ccc1N1CCCC1=O | 0.1 | 5.0* | 10.4 | 9.1 | 1.2 | 7.8
Cc1cccc(NC(=O)CSc2nc(-c3ccco3)nc3c2c(=O)n(C)c(=O)n3C)c1 | 0.0 | -1.1 | -11.0 | 6.0 | · | ·
Cn1c(Nc2nc(NCCc3ccc(O)cc3)c3ncn(-c4ccccc4)c3n2)nc2ccccc21 | 0.8 | -3.7 | 1.4 | 18.6 | · | ·
